Laboratory results from PubChem BioAssay (NCI).
The panel holds about 79,000 compounds, 15% with a hit somewhere; the sample as a whole holds those more often. The source made the active and inactive calls. Cut-off read from the data, not from the text of the source: active = growth inhibition above about 70%; inactive = the rest.

How the values were obtained:
[1] = NCI Yeast Anticancer Drug Screen. Data for the rad52 strain (AID 147);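 note: 0% = growth of vehicle-treated control cultures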; details: S. cerevisiae rad52 mutant growth inhibition, active compounds read high
In short: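 Genetically altered yeast (DNA damage repair defect) treated with compound; inhibition calculated relative to vehicle.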

[2] = NCI Yeast Anticancer Drug Screen. Data for the wt1 strain (AID 149);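 note: 0% = growth of vehicle-treated wt1 cultures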; details: S. cerevisiae wt1 strain (SPY 50644) growth inhibition, active compounds read high
In short: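 Each compound is tested on wt1 yeast and the loss of growth versus vehicle gives the inhibition value.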

[3] = NCI Yeast Anticancer Drug Screen. Data for the rad50EPP+ strain (AID 151);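 note: 0% = growth of vehicle-treated control cultures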; details: S. cerevisiae rad50 mutant strain, active compounds read high
In short: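 Strain rad50EPP+; compound exposure; % growth inhibition vs vehicle.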

[4] = NCI Yeast Anticancer Drug Screen. Data for the rad50 strain (AID 155);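 note: 0% = growth of vehicle-only cultures of the same strain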; details: S. cerevisiae rad50 strain growth inhibition, active compounds read high
In short: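 Vehicle-treated cultures provide the reference for the growth inhibition reported for compound-exposed, repair-deficient yeast.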

[5] = NCI Yeast Anticancer Drug Screen. Data for the mec2-1 strain (AID 157); details: S. cerevisiae mec2-1 strain, active compounds read high
In short: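 Cells of the genetically defined mec2-1 yeast strain are incubated with test compound. Inhibition of growth is calculated against vehicle-treated controls.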

[6] = NCI Yeast Anticancer Drug Screen. Data for the rad14 strain (AID 159);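 note: 0% = growth of vehicle-treated control cultures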; details: S. cerevisiae rad14 strain growth inhibition, active compounds read high
In short: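 Inhibition of growth is reported for a repair-deficient yeast mutant following compound treatment, calculated relative to cultures that received vehicle.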

[7] = NCI Yeast Anticancer Drug Screen. Data for the sgs1 mgt1 strain (AID 161);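 note: 0% = growth of cultures given vehicle only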; details: S. cerevisiae sgs1 mgt1 strain, active compounds read high
In short: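 Test agents were incubated with a DNA-repair-mutant yeast strain. Growth was then read and compared against vehicle-treated controls.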

[8] = NCI Yeast Anticancer Drug Screen. Data for the CLN2oe strain (AID 163);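 note: 0% = growth of vehicle-only control cultures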; details: S. cerevisiae CLN2oe strain, active compounds read high
In short: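 Strain altered in cell-cycle control, incubated with compound; growth compared to solvent-treated controls.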

[9] = NCI Yeast Anticancer Drug Screen. Data for the cln2 rad14 strain (AID 165);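 note: 0% = growth equal to vehicle treated cultures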; details: S. cerevisiae cln2 rad14 strain, active compounds read high
In short: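 The screen exposed genetically defined yeast (cln2 rad14) to test compounds and scored growth inhibition relative to vehicle-treated controls.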

[10] = NCI Yeast Anticancer Drug Screen. Data for the bub3 strain (AID 167); details: S. cerevisiae bub3 mutant strain, active compounds read high
In short: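 Mutant yeast screening strain plus compound; vehicle-treated cultures serve as the 0% inhibition reference.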

[11] = NCI Yeast Anticancer Drug Screen. Data for the wt2 strain (AID 169); details: S. cerevisiae wt2 strain growth inhibition, active compounds read high
In short: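 Steps: yeast strain treated with compound; growth recorded; inhibition calculated relative to cultures given vehicle alone.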

[12] = NCI Yeast Anticancer Drug Screen. Data for the mlh1 strain (AID 171);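 note: 0% = growth of vehicle-treated control cultures of the same strain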; details: S. cerevisiae mlh1 strain growth inhibition, active compounds read high
In short: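 Yeast screen: mutant strain plus compound, growth scored against vehicle control wells.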

[13] = NCI Yeast Anticancer Drug Screen. Data for the sgs1 strain (AID 173);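 note: 0% = growth of vehicle-only control cultures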; details: S. cerevisiae sgs1 mutant, active compounds read high
In short: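 Inhibition of yeast growth served as the measure. The mutant strain was treated with each compound, and growth was normalised to cultures receiving vehicle alone.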

[14] = NCI Yeast Anticancer Drug Screen. Data for the rad18 strain (AID 177); details: S. cerevisiae rad18 mutant growth inhibition, active compounds read high
In short: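 Inhibition values reflect reduced yeast growth compared with vehicle-treated controls, using a strain engineered with a DNA damage repair defect.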

[15] = NCI Yeast Anticancer Drug Screen. Data for the mlh1 rad18 strain (AID 175); details: S. cerevisiae mlh1 rad18 strain growth inhibition, active compounds read high
In short: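 Compound-treated yeast growth, normalised to vehicle controls. Strain bears defined DNA repair mutations.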

[16] = at 5.0 µM (retest, dose inferred, filed as 0.5)
[17] = at 50.0 µM (retest, dose inferred, filed as 5.0)

Measured: growth inhibition

COc1cc(N)ccc1Nc1c2ccccc2nc2ccccc12
inactive: [1]; at 1.2 µM -4% | [1]; at 3.7 µM 33% | [2]; at 1.2 µM -17% | [2]; at 3.7 µM -16% | [2]; at 11.0 µM -19% | [2]; at 33.0 µM -17% | [2]; at 100.0 µM 69% | [3]; at 1.2 µM -9% | [3]; at 3.7 µM -11% | [3]; at 11.0 µM 10% | [3]; at 33.0 µM 59% | [4]; at 1.2 µM 6% | [4]; at 3.7 µM 32% | [4]; at 50.0 µM 36.3% | [5]; at 1.2 µM -45% | [5]; at 3.7 µM -30% | [5]; [16] 20% | [5]; at 11.0 µM -27% | [5]; at 33.0 µM 2% | [5]; at 50.0 µM 42.4% | [6]; at 1.2 µM -43% | [6]; at 3.7 µM -25% | [6]; at 11.0 µM -5% | [6]; at 33.0 µM 13% | [6]; at 100.0 µM 66% | [7]; [16] 58% | [8]; at 1.2 µM 29% | [8]; at 3.7 µM 11% | [8]; at 11.0 µM 6% | [8]; at 33.0 µM 29% | [9]; [16] 40% | [10]; at 1.2 µM 8% | [10]; at 3.7 µM 15% | [10]; [16] 42% | [10]; at 11.0 µM 14% | [10]; at 33.0 µM 28% | [10]; at 50.0 µM 63% | [11]; at 1.2 µM 6% | [11]; at 3.7 µM 9% | [11]; at 11.0 µM 9% | [11]; at 33.0 µM 31% | [12]; at 1.2 µM -24% | [12]; at 3.7 µM -15% | [12]; at 11.0 µM -16% | [12]; at 33.0 µM 11% | [13]; at 1.2 µM -16% | [13]; at 3.7 µM 1% | [13]; at 11.0 µM -4% | [13]; at 33.0 µM 36% | [14]; at 1.2 µM -2% | [14]; at 3.7 µM -11% | [14]; at 11.0 µM -4% | [14]; at 33.0 µM 7%
active: [1]; at 11.0 µM 70% | [1]; at 33.0 µM 82% | [1]; at 100.0 µM 86% | [3]; at 100.0 µM 88% | [4]; [16] 90% | [4]; at 11.0 µM 74% | [4]; at 33.0 µM 89% | [4]; [17] 95% | [4]; at 100.0 µM 91% | [5]; [17] 92% | [5]; at 100.0 µM 84% | [7]; [17] 97% | [7]; at 50.0 µM 84.9% | [8]; at 100.0 µM 81% | [9]; [17] 83% | [9]; at 50.0 µM 80.8% | [10]; [17] 86% | [10]; at 100.0 µM 85% | [11]; at 100.0 µM 86% | [12]; at 100.0 µM 80% | [13]; at 100.0 µM 92% | [14]; at 100.0 µM 82%

CCCCCCCCN1C(=O)c2ccccc2C1=O
active: [7]; at 50.0 µM 78.7% | [10]; at 50.0 µM 89.5% | [15]; at 50.0 µM 91%
inactive: [1]; at 1.2 µM 0% | [1]; at 3.7 µM 0% | [1]; at 11.0 µM 5% | [1]; at 33.0 µM 10% | [1]; at 100.0 µM 6% | [2]; at 1.2 µM -2% | [2]; at 3.7 µM -1% | [2]; at 11.0 µM -1% | [2]; at 33.0 µM -4% | [2]; at 100.0 µM -6% | [3]; at 1.2 µM 2% | [3]; at 3.7 µM 9% | [3]; at 11.0 µM 14% | [3]; at 33.0 µM 18% | [3]; at 100.0 µM 42% | [4]; at 1.2 µM 0% | [4]; at 3.7 µM 3% | [4]; [16] 20% | [4]; at 11.0 µM 6% | [4]; at 33.0 µM 10% | [4]; [17] 15% | [4]; at 50.0 µM 39.5% | [4]; at 100.0 µM -2% | [5]; at 1.2 µM -3% | [5]; at 3.7 µM -4% | [5]; [16] -7% | [5]; at 11.0 µM -5% | [5]; at 33.0 µM -4% | [5]; [17] 13% | [5]; at 50.0 µM 50% | [5]; at 100.0 µM 0% | [6]; at 1.2 µM -2% | [6]; at 3.7 µM 0% | [6]; at 11.0 µM 6% | [6]; at 33.0 µM 14% | [6]; at 100.0 µM 18% | [7]; [16] 1% | [7]; [17] 36% | [8]; at 1.2 µM -2% | [8]; at 3.7 µM 0% | [8]; at 11.0 µM -1% | [8]; at 33.0 µM -2% | [8]; at 100.0 µM -1% | [9]; [16] -15% | [9]; [17] -7% | [9]; at 50.0 µM -91.1% | [10]; at 1.2 µM 2% | [10]; at 3.7 µM 4% | [10]; [16] 8% | [10]; at 11.0 µM 21% | [10]; at 33.0 µM 39% | [10]; [17] 40% | [10]; at 100.0 µM 50% | [11]; at 1.2 µM -2% | [11]; at 3.7 µM -3% | [11]; at 11.0 µM -4% | [11]; at 33.0 µM -5% | [11]; at 100.0 µM -4% | [12]; at 1.2 µM 0% | [12]; at 3.7 µM 0% | [12]; at 11.0 µM 3% | [12]; at 33.0 µM 7% | [12]; at 100.0 µM 14% | [13]; at 1.2 µM -3% | [13]; at 3.7 µM -1% | [13]; at 11.0 µM 0% | [13]; at 33.0 µM 4% | [13]; at 100.0 µM 13% | [15]; [16] -2% | [15]; [17] 62% | [14]; at 1.2 µM -2% | [14]; at 3.7 µM -3% | [14]; at 11.0 µM -2% | [14]; at 33.0 µM 4% | [14]; at 100.0 µM 14%
